# “And” between values parts separate entries of the source, which are not always exact repeats. Identical values can stand only once. A number with no mark means an inactive call. Inconclusive results are not listed. The source made the active and inactive calls. Unless noted, calls follow the shape of the dose curve; as a rule, active = well fitted curve in the direction sought with a large enough effect; inconclusive = small, poorly fitted or top-dose-only effect, or another doubt; inactive = no such curve, though single readings can be large; an effect the other way counts as inactive or inconclusive.
# Legend:
# [1] = Cell Viability - BJ (AID 421; calls by dose curve;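 also: potency is read from the fitted curve at half-maximal effect; cells exposed to compound for 40 hours at 37 °C before readout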); settings: BJ fibroblast viability, qHTS
# Outline: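 Normal human BJ foreskin fibroblasts, 1500/well in complete medium, treated 40 hr at 37 °C. Cellular ATP by CellTiter-Glo luminescence; normalized to DMSO and 100 uM tamoxifen, AC50 from Hill fit.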
# [2] = Cell Viability - Jurkat (AID 426;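 active = dose-dependent loss of cell ATP signal giving a full or clear fitted curve, ranked by lower potency value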; also: potency is read from the fitted curve at half-maximal effect); settings: qHTS
# Outline: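 qHTS, 1536-well; Jurkat E6-1, 5000 cells/well, complete medium; cpd 40 hr, 37 °C; CellTiter-Glo 20 min RT; luminescence. AC50 by Hill fit.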
# [3] = Cell Viability - MRC5 (AID 434; calls by dose curve;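 also: potency is read from the fitted curve at half-maximal effect; potency reflects cytotoxicity seen as loss of intracellular ATP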); settings: MRC5 lung fibroblast viability, qHTS
# Outline: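 MRC5 normal human lung fibroblasts (1500/well) were treated with compounds for 40 hr at 37 °C in complete medium, and viable cells were measured as intracellular ATP by CellTiter-Glo luminescence. AC50 came from Hill fits, normalized to DMSO and 100 uM tamoxifen.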
# [4] = Cell Viability - SK-N-SH (AID 435; calls by dose curve;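 also: potency is read from the fitted curve at half-maximal effect; compound exposure lasted 40 h at 37 °C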); settings: SK-N-SH neuroblastoma cell viability qHTS
# Outline: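 CellTiter-Glo ATP luminescence, 20 min RT read; cells pre-plated 5 hr, compound 40 hr at 37 °C, 1500 cells/well, complete medium. Normalized DMSO = 0, 100 uM tamoxifen = 100% inhibition; Hill-fit AC50.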
# [5] = target: Mitogen-activated protein kinase 10 (Mus musculus) (UniProt Q61831); assay: JNK3 AlphaScreen Assay (AID 530; active = well fitted curve in either direction with a large enough effect, not every such curve was filed as active;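 also: kinase came from lysate of stimulated human HepG2 cells; signal reports phosphorylation of biotinylated GST-cJun 1-79 at Ser73 with 10 µM ATP; % is scaled to controls: 0 for no effect and ±100 for the full control effect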)
# Outline: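 Inhibitors reduce antibody binding to phosphorylated biotin-cJun, lowering AlphaScreen luminescence. Lysates from HepG2 cells pre-activated by IL-1beta plus TNF-alpha supplied JNK3; compounds were titrated.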
# [6] = Cell Viability - N2a (AID 540); settings: N2a mouse neuroblastoma cell viability; activity change, negative = cytotoxicity: at 92.2 µM (top of the series);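 also: cells exposed to compound for 40 h at 37 °C; nearly all actives have a fitted effect of over 45% in size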; also: potency is read from the fitted curve at half-maximal effect;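 as to activity change, negative = cytotoxicity: plate controls were DMSO alone for no effect and tamoxifen control for full effect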
# Outline: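 Luminescent ATP signal (CellTiter-Glo, 20 min at room temperature) served as the viability read-out after N2a cells were treated with compounds for 40 hours at 37 °C. Concentration-response data were fitted to the Hill equation for AC50.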
# [7] = Cell Viability - H-4-II-E (AID 543); also: nearly all actives have a fitted effect of over 35% in size; also: potency is read from the fitted curve at half-maximal effect
# Outline: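 Luminescent ATP signal (CellTiter-Glo) served as the viability read-out, with cytotoxicity seen as a concentration-dependent ATP drop. Cells were treated for 40 hours in complete medium. AC50 values derive from Hill-equation modelling.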
# [8] = Cell Viability - SH-SY5Y (AID 544); settings: SH-SY5Y neuroblastoma cell viability; viability change, negative = cytotoxic: at 92.2 µM (top of the series); also: nearly all actives have a fitted effect of over 55% in size; also: potency is read from the fitted curve at half-maximal effect;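 as to viability change, negative = cytotoxic: 0% = DMSO alone and -100% = 100 µM tamoxifen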
# Outline: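 Luminescent ATP read-out (CellTiter-Glo) measures loss of viable SH-SY5Y neuroblastoma cells after 40 hr compound exposure at 37 °C. AC50 values derive from standard Hill modelling of qHTS concentration-response data.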
# [9] = Cell Viability - Renal Proximal Tubule (AID 545); settings: renal proximal tubule cells viability, primary cells of rat origin; activity change, negative = cytotoxicity: at 91.7 µM (top of the series); also: nearly all actives have a fitted effect of over 40% in size; also: potency is read from the fitted curve at half-maximal effect;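 as to activity change, negative = cytotoxicity: 0% = DMSO only and -100% = 100 µM tamoxifen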
# Outline: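 Rat kidney proximal tubule cells, freshly isolated; 1000 cells/well, 5 hr settle, compound 40 hr 37 °C. CellTiter-Glo 20 min RT, luminescence read. AC50 by standard Hill fit.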
# [10] = Cellular Toxicity (caspase-3) HepG2 (AID 654); also: potency is read from the fitted curve at half-maximal effect;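 as to caspase-3 activation: cells exposed to compound for 16 hours before reading; 0% = DMSO alone and 100% = caspase signal from 100 µM tamoxifen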
# Outline: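 Cells plated 5 hr at 37 °C, compound added, incubated 16 hr at 37 °C. Caspase-Glo 3/7 reagent followed, 20 min at room temperature, then luminescence read. Activation scored as signal increase; AC50 from Hill fit.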
# [11] = Cellular Toxicity (caspase-3) N2a (AID 665); settings: Potency: caspase-3 activation;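 also: compound exposure lasted 16 h at 37 °C before readout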
# Outline: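 N2a cells, 1500/well, 5 h settle at 37 °C; cpd 16 h, 37 °C; Caspase-Glo 3/7, 1 h RT; luminescence. Norm: DMSO = 0, 10 uM staurosporine = 100%. AC50, Hill fit.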
# [12] = Cellular Toxicity (caspase-3) Renal Proximal Tubule (AID 667);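 also: cells exposed to compound for 16 hours at 37 °C before detection; 0% = DMSO basal and 100% = 10 µM staurosporine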
# Outline: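 Luminescent caspase 3/7 signal from peptide-aminoluciferin cleavage measures apoptosis in freshly isolated rat kidney proximal tubule cells after 16 h compound exposure. Concentration-response data are normalized to DMSO and 10 uM staurosporine, and AC50 values come from Hill equation fits.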
# [13] = target: Cytochrome P450 3A4 (Homo sapiens) (UniProt P08684); assay: qHTS Assay for Inhibitors and Substrates of Cytochrome P450 3A4 (AID 884); also: nearly all actives have a fitted effect of over 50% in size; also: potency is read from the fitted curve at half-maximal effect
# Outline: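 20 nM human CYP3A4 with 25 uM Luciferin-PPXE (at KM) in 200 mM KPO4, preincubated 10 min with compound; NADPH regeneration started a 60 min RT reaction. Luciferin detected by luminescence, normalized to 57 uM ketoconazole as full inhibition.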
# [14] = target: Peroxisome proliferator-activated receptor alpha (Homo sapiens) (UniProt Q07869); assay: qHTS assay for small molecule agonists of the peroxisome proliferator-activated receptor alpha (PPARalpha) signaling pathway (AID 651778); settings: PathHunter PPARalpha complementation, chemiluminescence, 6 h; max response: stronger effect = higher value; also: % of control where 0% means no effect
# Outline: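 Cells plated at 2,000/well and held overnight at 37 C, 5% CO2, then compound added by pin tool for 6 hr; after PathHunter detection reagent and 60 min at room temperature, chemiluminescence from enzyme complementation was read.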
# [15] = qHTS assay for cell viability of HEK293 cells (AID 743288); settings: ATP luminescence (CellTiter-Glo), 18 h; max response: stronger effect = lower value; also: nearly all actives have a fitted effect of over 50% in size; also: potency is read from the fitted curve at half-maximal effect; as to max response: % is scaled to controls: 0 for no effect and ±100 for the full control effect
# Outline: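 Environmental chemicals tested in qHTS format against parental HEK293 cells; 18 h treatment, 37 C; read-out ATP luminescence (CellTiter-Glo), 30 min RT development.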
# [16] = target: Cytochrome P450 1A2 (Homo sapiens) (UniProt P05177); assay: p450-cyp1a2 (AID 410; calls by dose curve; also: potency is read from the fitted curve at half-maximal effect)
# Outline: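 Luminescent readout of luciferin formed from Luciferin-ME by human CYP1A2; data normalized against complete inhibition by 57 uM furafylline. Enzyme 20nM, substrate 100uM at Km, 100mM KPO4 buffer, 60 min reaction at room temperature.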
# [17] = target: Cytochrome P450 2C19 (Homo sapiens) (UniProt P33261); assay: qHTS Assay for Inhibitors and Substrates of Cytochrome P450 2C19 (AID 899); also: potency is read from the fitted curve at half-maximal effect; nearly all actives have a fitted effect of over 60% in size
# Outline: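 NADPH-dependent conversion of Luciferin-H EGE (10uM, at KM) by 5nM enzyme in 50mM KPO4, 60 min at 37C following 10 min compound preincubation. Stopped with luciferin detection buffer; luminescence read after 20 min.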
# [18] = target: 3',5'-cyclic-AMP phosphodiesterase 4B (Homo sapiens) (UniProt Q07343); assay: qHTS Assay for Inhibitors of PDE-IV (AID 607; active = well fitted activation curve with a large enough effect in the main read-out, with a control signal flat, not every such curve was filed as active; also: % of control where 0% means no effect)
# Outline: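 HEK293 ACTOne cells with CNG channel (1000/well), endogenous PDE4; membrane potential dye, compounds up to 22.9 uM final. Fluorescence Ex 535/Em 590; RO 20-1724 (100 uM final) as reference.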
# [19] = target: Cytochrome P450 3A4 (Homo sapiens) (UniProt P08684); assay: qHTS Assay for Activators of Cytochrome P450 3A4 (AID 885); also: nearly all actives have a fitted effect of over 65% in size
# Outline: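 Human CYP3A4 (20 nM) with Luciferin-PPXE at 25 uM (its KM) in 200 mM KPO4; 10 min compound preincubation, then NADPH regeneration and 60 min reaction at RT. Luciferin read by luminescence; normalized to 57 uM ketoconazole full inhibition.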
# Chain of Peroxisome proliferator-activated receptor alpha (Homo sapiens) (Q07869 whole entry, looked up): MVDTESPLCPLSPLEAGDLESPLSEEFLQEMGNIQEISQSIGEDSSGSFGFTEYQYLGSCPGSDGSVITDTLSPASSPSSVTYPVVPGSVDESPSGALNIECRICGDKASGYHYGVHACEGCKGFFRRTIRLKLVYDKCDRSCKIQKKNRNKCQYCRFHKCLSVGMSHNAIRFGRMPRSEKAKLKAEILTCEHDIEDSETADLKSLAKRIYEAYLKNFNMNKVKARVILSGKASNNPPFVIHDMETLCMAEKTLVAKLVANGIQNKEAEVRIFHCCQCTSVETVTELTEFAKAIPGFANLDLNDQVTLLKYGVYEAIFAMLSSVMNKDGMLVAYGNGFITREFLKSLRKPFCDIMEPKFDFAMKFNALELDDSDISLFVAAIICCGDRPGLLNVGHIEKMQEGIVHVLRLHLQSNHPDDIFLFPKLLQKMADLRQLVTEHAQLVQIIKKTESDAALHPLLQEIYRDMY
# Chain of Cytochrome P450 1A2 (Homo sapiens) (P05177 whole entry, looked up): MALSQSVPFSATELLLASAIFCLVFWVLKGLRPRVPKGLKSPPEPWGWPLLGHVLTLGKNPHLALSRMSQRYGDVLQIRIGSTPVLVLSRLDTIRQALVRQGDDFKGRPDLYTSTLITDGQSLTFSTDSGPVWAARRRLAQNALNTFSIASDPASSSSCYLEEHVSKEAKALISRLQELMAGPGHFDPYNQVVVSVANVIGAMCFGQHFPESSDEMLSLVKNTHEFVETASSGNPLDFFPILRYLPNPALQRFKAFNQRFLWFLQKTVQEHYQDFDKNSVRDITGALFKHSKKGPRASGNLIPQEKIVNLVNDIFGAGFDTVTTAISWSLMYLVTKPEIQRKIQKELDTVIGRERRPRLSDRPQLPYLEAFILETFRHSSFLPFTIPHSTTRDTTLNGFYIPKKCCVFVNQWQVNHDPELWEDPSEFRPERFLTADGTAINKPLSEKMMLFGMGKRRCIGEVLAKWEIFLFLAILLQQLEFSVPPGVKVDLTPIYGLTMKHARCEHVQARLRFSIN
# Chain of Cytochrome P450 2C19 (Homo sapiens) (P33261 whole entry, looked up): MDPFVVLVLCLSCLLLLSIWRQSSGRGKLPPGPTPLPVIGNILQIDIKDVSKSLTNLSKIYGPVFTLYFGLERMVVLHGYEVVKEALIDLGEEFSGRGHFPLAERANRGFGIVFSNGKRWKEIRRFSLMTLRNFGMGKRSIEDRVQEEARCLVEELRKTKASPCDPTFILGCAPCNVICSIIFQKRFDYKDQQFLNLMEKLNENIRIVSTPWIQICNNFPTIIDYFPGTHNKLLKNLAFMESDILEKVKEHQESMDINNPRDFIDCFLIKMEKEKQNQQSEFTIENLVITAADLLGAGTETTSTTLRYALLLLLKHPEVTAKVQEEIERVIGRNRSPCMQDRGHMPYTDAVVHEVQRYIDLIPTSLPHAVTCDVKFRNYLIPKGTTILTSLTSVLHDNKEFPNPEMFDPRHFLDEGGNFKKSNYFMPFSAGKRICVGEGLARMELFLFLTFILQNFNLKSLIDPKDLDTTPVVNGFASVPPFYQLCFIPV
# Chain of Cytochrome P450 3A4 (Homo sapiens) (P08684 whole entry, looked up): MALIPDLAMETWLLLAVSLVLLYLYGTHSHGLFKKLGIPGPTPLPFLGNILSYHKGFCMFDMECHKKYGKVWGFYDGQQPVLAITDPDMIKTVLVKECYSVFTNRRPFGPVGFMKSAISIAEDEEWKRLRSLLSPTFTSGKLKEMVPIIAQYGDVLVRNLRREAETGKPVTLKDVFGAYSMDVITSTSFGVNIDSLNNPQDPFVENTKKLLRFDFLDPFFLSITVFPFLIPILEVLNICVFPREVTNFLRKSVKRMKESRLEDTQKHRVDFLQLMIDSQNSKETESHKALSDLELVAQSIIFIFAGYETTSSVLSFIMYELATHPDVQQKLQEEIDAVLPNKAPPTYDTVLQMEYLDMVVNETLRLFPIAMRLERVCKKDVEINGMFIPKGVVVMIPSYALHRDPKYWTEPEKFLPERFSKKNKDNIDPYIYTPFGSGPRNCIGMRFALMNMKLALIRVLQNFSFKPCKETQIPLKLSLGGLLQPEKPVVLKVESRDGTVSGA
# Chain of 3',5'-cyclic-AMP phosphodiesterase 4B (Homo sapiens) (Q07343 whole entry, looked up): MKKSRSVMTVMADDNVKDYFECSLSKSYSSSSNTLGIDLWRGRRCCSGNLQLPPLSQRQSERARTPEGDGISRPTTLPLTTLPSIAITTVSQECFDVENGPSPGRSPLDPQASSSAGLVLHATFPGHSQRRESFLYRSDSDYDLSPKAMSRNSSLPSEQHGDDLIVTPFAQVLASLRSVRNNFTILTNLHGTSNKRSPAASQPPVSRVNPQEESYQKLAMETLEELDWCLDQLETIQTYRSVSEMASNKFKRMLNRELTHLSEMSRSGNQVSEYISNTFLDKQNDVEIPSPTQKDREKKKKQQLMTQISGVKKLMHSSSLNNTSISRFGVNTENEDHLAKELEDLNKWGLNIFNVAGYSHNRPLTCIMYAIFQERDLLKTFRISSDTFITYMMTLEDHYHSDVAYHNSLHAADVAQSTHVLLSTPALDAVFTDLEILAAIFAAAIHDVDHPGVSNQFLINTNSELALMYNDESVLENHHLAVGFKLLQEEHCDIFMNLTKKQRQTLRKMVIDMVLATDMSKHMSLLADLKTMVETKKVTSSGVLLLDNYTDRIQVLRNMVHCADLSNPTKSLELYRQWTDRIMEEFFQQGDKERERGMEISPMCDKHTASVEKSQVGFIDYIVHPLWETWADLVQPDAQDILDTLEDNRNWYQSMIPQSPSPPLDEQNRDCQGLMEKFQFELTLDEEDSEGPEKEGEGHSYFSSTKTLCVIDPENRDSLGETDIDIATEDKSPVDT
smiles,measurement,setting,value
Cc1cccc(O)c1C,Potency,[1],> 92 µM
same,Potency,[2],> 92 µM
same,Potency,[3],> 92 µM
same,Potency,[4],> 92 µM
same,Potency,[5],inactive
same,Potency,[6],inactive
same,Potency,[7],inactive
same,Potency,[8],inactive
same,Potency,[9],inactive
same,Potency,[10],inactive
same,Potency,[11],inactive
same,outcome,[12],inactive
same,Potency,[13],inactive
same,max response,[14],-2.92%
same,max response,[15],-3.02%
CCC/C=C(\CCC)C(NS(=O)(=O)c1ccc(-c2ccccc2)cc1)c1ccc(C(=O)OC)cc1 (stereo not drawn),Potency,[16],6.31 µM (active)
same,Potency,[17],1.26 µM (active)
COC(=O)[C@@]1(Cc2ccccc2)[C@H]2c3cc(C(=O)N4CCCC4)n(Cc4ccc(S(C)(=O)=O)cc4)c3C[C@H]2CN1C(=O)c1ccccc1,Potency,[16],inactive
same,Potency,[18],inactive
same,Potency,[13],3.16 µM (active)
same,Potency,[19],inactive
COC(=O)[C@H](C)[C@H]1C[C@]1(C)[C@H](NC(=O)OCc1ccccc1)c1ccccc1,Potency,[16],15.8 µM (active)
same,Potency,[18],inactive
same,Potency,[13],7.94 µM (active)
same,Potency,[19],inactive
same,Potency,[17],0.251 µM (active)
COC(=O)[C@@]1(Cc2ccc(OC)cc2)[C@@H]2[C@@H](CC(=O)[C@H]2CC(=O)C(=O)N2CCCC2)CN1C(=O)c1ccccc1,Potency,[16],inactive
same,Potency,[13],0.794 µM (active)
same,Potency,[19],inactive
CCCC[C@@H]1C[C@H]1C(NC(=O)c1ccc(C(F)(F)F)cc1)c1ccc(C(=O)OC)cc1 (stereo partly drawn),Potency,[16],15.8 µM (active)
same,Potency,[13],5.01 µM (active)
same,Potency,[19],inactive
CCCC[C@@H]1C[C@H]1C(NC(=O)Cc1ccccc1)c1ccc(-c2ccccc2)cc1 (stereo partly drawn),Potency,[16],inactive
same,Potency,[19],inactive
CCCCCCCC[N+](CCCCCCCC)(CCCCCCCC)CCCCCCCC,Potency,[1],14.5 µM (active)
same,Potency,[2],7.74 µM (active)
same,Potency,[3],10.3 µM (active)
same,Potency,[4],9.44 µM (active)
same,Potency,[5],inactive
same,Potency,[6],3.16 µM (active)
same,Potency,[7],12.6 µM (active)
same,Potency,[8],7.94 µM (active)
same,Potency,[9],10 µM (active)
same,Potency,[10],12.6 µM (active)
same,Potency,[13],12.6 µM (active)
same,Potency,[19],inactive
same,max response,[14],6.05%
same,Potency,[15],28.2 µM (active)
CCCC/C=C/C(NC(=O)c1ccccc1)c1ccccc1 (stereo not drawn),Potency,[16],3.98 µM (active)
same,Potency,[19],inactive
same,Potency,[17],7.94 µM (active)
CCC/C=C(\CCC)C(NC(=O)Cc1ccccc1)c1ccc(C(=O)OC)cc1 (stereo not drawn),Potency,[16],15.8 µM (active)
same,Potency,[13],3.98 µM (active)
same,Potency,[19],inactive
same,Potency,[17],2.51 µM (active)
CCC/C=C(\CCC)C(NC(=O)C(C)(C)C)c1ccc(C(=O)OC)cc1 (stereo not drawn),Potency,[16],inactive
same,Potency,[19],inactive
CCC/C=C(\CCC)C(NS(=O)(=O)c1ccccc1)c1ccc(C(F)(F)F)cc1 (stereo not drawn),Potency,[16],12.6 µM (active)
same,Potency,[13],6.31 µM (active)
same,Potency,[19],inactive
same,Potency,[17],7.94 µM (active)
O=C(OCC(COC(=O)c1ccccc1)(COC(=O)c1ccccc1)COC(=O)c1ccccc1)c1ccccc1,Potency,[1],> 92 µM
same,Potency,[2],> 92 µM
same,Potency,[3],> 92 µM
same,Potency,[4],> 92 µM
same,Potency,[5],inactive
same,Potency,[6],inactive
same,Potency,[7],inactive
same,Potency,[8],inactive
same,Potency,[9],inactive
same,Potency,[10],inactive
same,Potency,[11],inactive
same,outcome,[12],inactive
same,Potency,[13],inactive
same,max response,[14],-8.1%
same,max response,[15],-3%
CC1=C(C(=O)OCc2ccccc2)C(c2ccc(Cl)cc2)NC(=O)N1CCCCCC(=O)O (stereo not drawn),Potency,[16],25.1 µM (active)
same,Potency,[18],inactive
same,Potency,[19],inactive
CCC/C=C(\CCC)C(NS(=O)(=O)c1ccc(Cl)cc1)c1ccccc1 (stereo not drawn),Potency,[16],12.6 µM (active)
same,Potency,[13],7.94 µM (active)
same,Potency,[19],inactive
same,Potency,[17],0.398 µM (active)
CCC/C=C(\CCC)C(NS(=O)(=O)c1ccc(C(F)(F)F)cc1)c1ccccc1 (stereo not drawn),Potency,[16],7.94 µM (active)
same,Potency,[19],inactive
same,Potency,[17],0.398 µM (active)
CCCCCC1=C2CNC(Cc3ccccc3)(C(=O)OC)C=C2C(C)C1=O (stereo not drawn),Potency,[16],15.8 µM (active)
same,Potency,[18],inactive
same,Potency,[19],inactive
same,Potency,[17],6.31 µM (active)
CN1[C@H]2CC(OC(=O)[C@H](CO)c3ccccc3)C[C@H]1[C@H]1O[C@H]12 (stereo partly drawn),Potency,[1],> 92 µM
same,Potency,[2],> 92 µM
same,Potency,[3],> 92 µM
same,Potency,[4],> 92 µM
same,Potency,[6],inactive
same,Potency,[7],inactive
same,Potency,[8],inactive
same,Potency,[9],inactive
same,Potency,[10],inactive
same,Potency,[11],inactive
same,outcome,[12],inactive
same,max response,[14],-2.4% and 1.32%
same,max response,[15],-2.2% and 1.37%
CCCCCC/C(C=O)=C\c1ccccc1,Potency,[1],> 92 µM
same,Potency,[2],> 92 µM
same,Potency,[3],> 92 µM
same,Potency,[4],> 92 µM
same,Potency,[5],inactive
same,Potency,[6],inactive
same,Potency,[7],inactive
same,Potency,[8],inactive
same,Potency,[9],inactive
same,Potency,[10],inactive
same,Potency,[11],inactive
same,outcome,[12],inactive
same,Potency,[13],inactive
same,max response,[14],-1.11%
same,max response,[15],-1.93%

# — PubChem BioAssay (NCATS)
